From PubChem
D2 antag – D2 dopamine receptor (human) antagonism. HEK293 TREx D2 cells, calcium flux, dopamine EC80. inhibition, % at 10 µM. 340,000 compounds, 2% hits. AID 485344; in the data active means inhibition above about 30%; inactive means below that, where a call was filed; further: 0% is about no effect
Target sequence (P14416 whole entry, looked up): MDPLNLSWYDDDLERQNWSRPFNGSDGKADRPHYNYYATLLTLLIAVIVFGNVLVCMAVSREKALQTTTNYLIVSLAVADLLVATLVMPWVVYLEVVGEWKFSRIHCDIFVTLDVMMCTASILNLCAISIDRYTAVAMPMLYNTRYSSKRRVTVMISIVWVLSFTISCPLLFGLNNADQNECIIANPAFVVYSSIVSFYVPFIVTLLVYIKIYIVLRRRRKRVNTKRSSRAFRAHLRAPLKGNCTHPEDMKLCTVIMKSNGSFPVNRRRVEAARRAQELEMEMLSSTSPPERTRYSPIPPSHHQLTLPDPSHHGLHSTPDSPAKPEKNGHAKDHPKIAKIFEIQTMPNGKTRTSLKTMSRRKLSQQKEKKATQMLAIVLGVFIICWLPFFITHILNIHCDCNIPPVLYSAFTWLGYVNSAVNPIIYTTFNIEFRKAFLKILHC
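Calcium mobilization kinetics were recorded at 1 s intervals in tetracycline-induced HEK293 T-REx D2 cells, first for 180 s after compound addition and then 180 s after EC80 dopamine.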
D2 ag-1 – activates the human D2 dopamine receptor; P14416; HEK293 T-REx D2 cells, calcium flux agonist mode; activation, % at 2 µM; 340,000 compounds, 0.53% hits; AID 485358;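 active means activation over 3 SD above normal in the single-dose calcium agonist read, cut at about 30% in these data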; further: 0% is about no effect
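HEK293 Trex D2 cells, tetracycline-induced, o/n 30 C 5% CO2; no-wash Ca dye, RT 30–90 min; 10-cycle baseline, 23 nl cpd added, kinetic Ca read 180 s; agonist hits = positive Ca response.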
D2 PAM-1 – positive allosteric modulators of human D2 dopamine receptor; DiscoveRx D2 beta-arrestin cells, luminescence, 90 min; 100% = 57 uM dopamine signal; potentiation, % (concentration not given with the values); 360,000 compounds, 0.23% hits; AID 624464; in the data active means potentiation above about 50%
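PathHunter D2 cells, attached overnight at 37 deg C, received compound in DMSO plus dopamine at EC20 (50 nM final) for 90 min at 37 deg C. Beta-arrestin recruitment was read as luminescence after 1 h with detection reagent at ambient temperature.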
D2 PAM-2 – positive allosteric modulators of human D2 dopamine receptor; P14416; HEK293 T-REx D2, calcium flux, EC20 dopamine potentiation; potentiation, % at 10 µM; 340,000 compounds, 0.34% hits;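 active means potentiation over 3 SD above the plate norm, cut at about 30% in these data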; further: 0% is about no effect
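Tetracycline-induced Hek293 Trex D2 cells, force-coupled to calcium, loaded with no-wash calcium dye. Compound added with 180 s kinetic read for agonism, then EC20 dopamine and a further 180 s read for potentiation.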
D2 ag-2 – human D2 receptor agonism in beta-arrestin assay | AID 624465 | activation, % (no concentration beside the values) | 360,000 compounds, 0.084% hits | DiscoveRx PathHunter D2 beta-arrestin, luminescence, 90 min; 100% = 57 uM dopamine signal; in the data active means activation above about 40%
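DiscoveRx PathHunter D2 beta-arrestin cells (2,100/well) attached overnight, then compound-stimulated 90 min at 37 C in HBSS/10 mM HEPES/0.1% Tween-20 buffer; beta-galactosidase complementation read by luminescence after 1 h at ambient temperature. Dopamine 57 uM final (EC100) as control.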
* = called active by the depositor. The list is not random: actives were taken first. Their share in the collection is about 2.4%.

`Cc1cccc(N=C2c3cc([N+](=O)[O-])ccc3-c3c2cc([N+](=O)[O-])cc3[N+](=O)[O-])c1` gave D2 PAM-1 109* and D2 ag-2 10.
For CN(CCc1nnc(N)s1)[N+](=O)[O-] the results were D2 antag 48*, D2 ag-1 3, D2 PAM-1 2, D2 PAM-2 2 and D2 ag-2 -3.
COc1ccc(C)cc1NC(=O)N(Cc1ccc2c(c1)OCO2)C1CCN(Cc2ccccc2)CC1 was read as D2 ag-1 0 and D2 PAM-2 -7.
Screening Cc1ccc(-n2c(/C=C/c3ccccc3)nc3ccccc3c2=O)cc1C returned D2 ag-1 1 and D2 PAM-2 -13.
O=C(NC(Oc1ccccc1)C(Cl)(Cl)Cl)c1ccccc1 (centres undefined) was read as D2 antag 16, D2 ag-1 -1, D2 PAM-1 -4, D2 PAM-2 -4 and D2 ag-2 -1.
`CN1C[C@H](CO)C=C2c3cccc4[nH]cc(c34)C[C@H]21` gave D2 antag -9, D2 ag-1 0, D2 PAM-1 8, D2 PAM-2 1 and D2 ag-2 69*.
For COc1ccc(OCC(=O)N2CCN(Cc3cc(=O)n4nc(-c5ccccc5C)sc4n3)CC2)cc1 the results were D2 ag-1 0 and D2 PAM-2 15.
For CN1CCN(c2c[nH]c(=O)[nH]c2=O)CC1 the results were D2 antag 36*, D2 ag-1 1, D2 PAM-1 8, D2 PAM-2 13 and D2 ag-2 -1.
For CC(=O)c1ccc(OC(NC(=O)c2ccco2)C(Cl)(Cl)Cl)cc1 (centres undefined) the results were D2 antag 6, D2 ag-1 -1, D2 PAM-1 -1, D2 PAM-2 32* and D2 ag-2 -1.
For CCCC(=O)NC1=C(N2CC2)C(=O)C(NC(=O)CCC)=C(N2CC2)C1=O the results were D2 PAM-1 6 and D2 ag-2 11.
O=c1cccc2n1CC1CC2CN(C(c2ccccc2)c2sc3ncnn3c2O)C1 (centres undefined) was read as D2 antag 32*, D2 ag-1 1, D2 PAM-1 -1, D2 PAM-2 4 and D2 ag-2 -2.
Screening Cc1cccc(C)c1NC1=NCCCS1 returned D2 antag -9, D2 ag-1 1, D2 PAM-1 4, D2 PAM-2 -17 and D2 ag-2 -7.
`CCN1CCN(Cc2cc(C(C)(C)C)c(O)c(C(C)(C)C)c2)CC1` gave D2 antag 46*, D2 ag-1 -1 and D2 PAM-2 -23.
`Oc1ccc(CC2CC3CCN2CC3)cc1O` (centres undefined) gave D2 antag -6, D2 ag-1 30*, D2 PAM-1 -10, D2 PAM-2 -1 and D2 ag-2 7.
For N#Cc1cc2c(nc1SCC(=O)Nc1ccc(Cl)c(C(F)(F)F)c1)C1CCN2CC1 the results were D2 ag-1 1 and D2 PAM-2 18.
Clc1ccccc1CNCCc1c[nH]c2ccccc12 was read as D2 PAM-1 -33 and D2 ag-2 0.
`COc1ccccc1N1CCN(Cc2cccc(Br)c2)CC1` gave D2 antag 76*, D2 ag-1 -1, D2 PAM-1 -2, D2 PAM-2 -25 and D2 ag-2 -4.
`COc1ccccc1N1CCN(Cc2ccccc2Cl)CC1` gave D2 antag 79*, D2 ag-1 4, D2 PAM-1 -14, D2 PAM-2 -21 and D2 ag-2 -2.
For O=c1c2ccccc2nc(/C=C\c2cccc(Br)c2)n1-c1ccc(O)cc1 the results were D2 ag-1 1 and D2 PAM-2 6.
Screening CCOc1ccc(CN(CCc2ccc3c(c2)OCO3)Cc2cc(OC)ccc2O)cc1 returned D2 ag-1 0 and D2 PAM-2 -7.
Screening COC(=O)C1=C(c2ccc(Cl)c(C(F)(F)F)c2)C[C@@H]2CC[C@H]1N2C(=O)NCc1ccco1 returned D2 antag 0, D2 ag-1 -2, D2 PAM-1 -17, D2 PAM-2 -8 and D2 ag-2 -5.
`COc1ccc(-c2nc(CN3C(=O)CN=C(c4ccccc4Cl)c4cc(Cl)ccc43)c(C)o2)cc1OC` gave D2 ag-1 7 and D2 PAM-2 -3.
Screening COc1cc(/C=C/[N+](=O)[O-])ccc1O returned D2 antag -18, D2 ag-1 2, D2 PAM-1 0, D2 PAM-2 5 and D2 ag-2 -1.
O=C1CC(c2cccnc2)=NN1c1ccc(Cl)cc1Cl was read as D2 antag 4, D2 ag-1 0, D2 PAM-1 -12, D2 PAM-2 6 and D2 ag-2 -2.
OC(CCNCCc1c[nH]c2ccccc12)C(F)(F)Cl (centres undefined) was read as D2 antag 53*, D2 ag-1 14, D2 PAM-1 3, D2 PAM-2 -43 and D2 ag-2 -4.
For CCCn1cc2c3c(cccc31)C1CC(C)CN(C)C1C2 (centres undefined) the results were D2 antag 87*, D2 ag-1 39* and D2 PAM-2 -29.
`c1ccc(CCCN2CCN(CCOC(c3ccccc3)c3ccccc3)CC2)cc1` gave D2 PAM-1 -26 and D2 ag-2 3.
Screening CC1CCCN(c2ccc(C(=O)N3CCC4(CC3)OCCO4)cc2[N+](=O)[O-])C1 (centres undefined) returned D2 antag -4, D2 ag-1 3, D2 PAM-1 -6, D2 PAM-2 6 and D2 ag-2 0.
For Cc1ccsc1C(=O)C1CCCN(Cc2cnc(N3CCCC3)s2)C1 (centres undefined) the results were D2 antag 39*, D2 ag-1 1, D2 PAM-1 -5, D2 PAM-2 -8 and D2 ag-2 -1.
For Cc1cc(C)cc(N2C(=O)NC(=O)/C(=C\c3cccn3-c3ccccc3)C2=O)c1 the results were D2 antag -6, D2 ag-1 4, D2 PAM-1 -2, D2 PAM-2 19 and D2 ag-2 -3.
ON1C2CCCCC2N(O)C1c1ccccc1F (centres undefined) was read as D2 antag 50*, D2 ag-1 1, D2 PAM-1 -10, D2 PAM-2 3 and D2 ag-2 -4.
`CCOC(=O)C(NC(=O)CC)(Nc1ccc(C(O)(C(=O)OCC)C(F)(F)F)cc1C)C(F)(F)F` (centres undefined) gave D2 antag 34*, D2 ag-1 -1, D2 PAM-1 0, D2 PAM-2 15 and D2 ag-2 -4.
